Assay outcomes from PubChem BioAssay.
A selection: hits, their analogues and other compounds. The true share with any hit is near 1.2%.
GSH fluor = compound fluoresces at 488/530 nm on GSH beads; AID 1776; fluorescence (KMESF) at 10 µM; 190,000 tested, 0.25% active; GSH beads flow cytometry, compound fluorescence 488/530 nm; active compounds read high; in the data active = fluorescence above about 89;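 note: glutathione beads carrying GST-tagged Bcl family fusion proteins plus one bare bead set; values are compound well signal with DMSO vehicle wells as background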
RGS4-Gao reg = human RGS4-Galphao interaction regulation; AID 1415; Multiplexed bead flow cytometry, RGS4-Galphao binding; actives lie on both sides; P09471; binding response (% of control), % at 10 µM; 220,000 tested, 0.33% active; in the data active = binding response below about 49% or above about 150%; inactive = in between;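 note: fluorescent Galphao activated with aluminum fluoride binding bead-coupled RGS4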
Target sequence (P09471 whole entry, looked up): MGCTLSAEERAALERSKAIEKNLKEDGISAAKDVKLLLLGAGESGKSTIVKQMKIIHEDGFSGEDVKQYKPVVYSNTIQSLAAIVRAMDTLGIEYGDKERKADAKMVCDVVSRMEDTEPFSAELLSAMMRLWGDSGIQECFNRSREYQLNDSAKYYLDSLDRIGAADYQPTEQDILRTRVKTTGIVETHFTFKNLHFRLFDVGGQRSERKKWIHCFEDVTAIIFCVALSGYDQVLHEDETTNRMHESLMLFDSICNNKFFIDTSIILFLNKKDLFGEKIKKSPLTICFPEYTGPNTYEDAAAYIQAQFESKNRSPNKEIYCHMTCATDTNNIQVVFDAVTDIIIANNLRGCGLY
RGS8-Gao reg = human RGS8-Galphao interaction regulation. P09471. multiplexed bead flow cytometry, RGS8-Galphao binding; actives lie on both sides. response (percent of control binding), % at 10 µM. 220,000 tested, 0.34% active; in the data active = response below about 60% or above about 140%; inactive = in between;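 note: Galphao activated as the GDP aluminium fluoride complex binding bead-coupled RGS8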
RGS7-Gao reg = human RGS7-Galphao interaction regulation | P09471 | Multiplexed bead flow cytometry, RGS7-Galphao binding; actives lie on both sides | binding response (% of control), % at 10 µM | 220,000 tested, 0.35% active | AID 1439; in the data active = binding response below about 49% or above about 150%; inconclusive = no clear call, values can overlap the other calls; inactive = in between;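 note: fluorescent Galphao held in activated GDP-AlF4 state binding bead-coupled RGS7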
RGS16-Gao HTS = modulates binding between human RGS16 and Galphao | O15492+P09471 | bead-based flow cytometry RGS16-Galphao binding, fluorescence; actives lie on both sides | binding response (% of control), % at 10 µM | 220,000 tested, 0.38% active | AID 1441;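 note: Galphao activated by GDP with aluminum fluoride before binding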
Target sequence (O15492 whole entry, looked up): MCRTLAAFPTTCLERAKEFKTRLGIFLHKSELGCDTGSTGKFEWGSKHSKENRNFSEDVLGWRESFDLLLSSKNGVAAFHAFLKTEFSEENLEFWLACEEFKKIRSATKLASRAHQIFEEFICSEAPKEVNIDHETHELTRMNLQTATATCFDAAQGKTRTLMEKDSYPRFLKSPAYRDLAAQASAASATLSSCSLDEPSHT
Target sequence (P09471 whole entry, looked up): as the sequence (P09471 whole entry, looked up) above
Avidin bead fluor = avidin bead compound fluorescence profile; Avidin beads, compound fluorescence 488/530 nm, flow cytometry; active compounds read high; fluorescence (KMESF) at 10 µM; 220,000 tested, 0.38% active; AID 1775; in the data active = fluorescence above about 47
RGS4-Gao HTS = regulators of human RGS4-Galphao interaction. shares compounds with RGS16-Gao HTS. RGS4–Galpha-o binding response, % at 10 µM. multiplexed bead flow cytometry, RGS–Galpha-o binding. 1,600 tested, 99% active;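 note: fluorescently labeled Galpha-o bound to GDP with aluminium fluoride binding biotinylated RGS beads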
Avidin counter = interferes with biotinylated probe binding to avidin beads. shares compounds with RGS16-Gao HTS. streptavidin beads, fluorescein-biotin binding, flow cytometry. 1,700 tested, under 10 active. inhibition, % at 10 µM;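 active = inhibition above 50%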;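 note: median green fluorescence of gated singlet beads compared with DMSO control wells; 0% = DMSO wells and 100% = complete loss of bead fluorescence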
RGS8-Gao confirm = confirmation of regulators of human RGS8-Galphao interaction; shares compounds with RGS16-Gao HTS; bead-based flow cytometry RGS8-Galphao binding, fluorescence; actives lie on both sides; binding response (% of control), % at 10 µM; 1,700 tested, 3% active; AID 1836; in the data active = binding response below about 72% or above about 130%; inactive = in between;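 note: Galphao activated as GDP AlF4 complex before binding bead RGS8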
RGS7-Gao confirm = confirmation of regulators of human RGS7-Galphao interaction; shares compounds with RGS16-Gao HTS; bead-based flow cytometry RGS7-Galphao binding; actives lie on both sides; response (percent of control binding), % at 10 µM; 1,700 tested, 7.8% active; in the data active = response below about 75% or above about 130%; inactive = in between;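 note: fluorescent Galphao activated with GDP and aluminum fluoride binding bead-coupled RGS7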
RGS16-Gao single = RGS16-Galphao interaction regulation, single point confirmation; response (% of control binding), % at 10 µM; AID 1838; shares compounds with RGS16-Gao HTS; bead-based flow cytometry, RGS16-Galphao binding; actives lie on both sides; 1,700 tested, 4% active; in the data active = response below about 74% or above about 130%; inactive = in between;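 note: Galphao activated as the GDP aluminium fluoride complex binding bead-coupled RGS16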
RGS4-Gao single = confirmation of regulators of human RGS4-Galphao interaction; binding response (% of control), % at 10 µM; RGS4-Galphao binding, multiplexed bead flow cytometry; actives lie on both sides; shares compounds with RGS16-Gao HTS; 1,700 tested, 4% active; in the data active = binding response below about 74% or above about 130%; inactive = in between
RGS19-Gao single = confirmation of regulators of human RGS19-Galphao interaction; 1,700 tested, 5% active; AID 1841; response (percent of control binding), % at 10 µM; bead-based flow cytometry RGS19-Galphao binding; actives lie on both sides; shares compounds with RGS16-Gao HTS; in the data active = response below about 50% or above about 160%; inactive = in between;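 note: 100% = no compound control and 0% = blank background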
Numbers without * were called inactive; i = inactive; ? = inconclusive; . = no result given; [ ] = another dose, or the depositor's remark. Unless noted, the rule behind the calls is not given here.

SMILES | GSH fluor | RGS4-Gao reg | RGS8-Gao reg | RGS7-Gao reg | RGS16-Gao HTS | Avidin bead fluor | Avidin counter | RGS8-Gao confirm | RGS7-Gao confirm | RGS16-Gao single | RGS4-Gao single | RGS19-Gao single | others
Cc1onc(-c2ccc(Cl)cc2Cl)c1-c1csc(N/N=C/c2ccccc2)n1 | . | 95 | 97 | ? | 97 | 5 | . | . | . | . | . | .
CCCCCC(=O)NC(=S)Nc1cccc(C(C)=O)c1 | 17 | 99 | 102 | 101 | 103 | 16 | . | . | . | . | . | .
N#C/C(=C\c1ccc(N2CCOCC2)o1)C(=O)Nc1ccc(O)cc1 | 10 | 105.5 | 105.2 | 102.0 | 106.2 | 22 | . | . | . | . | . | .
COc1ccc(CNC(=O)NCc2ccc(OC)c(OC)c2)cc1OC | 37 | 115 | 105 | 157*[activator] | 137 | 64* | -1 | 96 | 97 | 97 | 97 | 94 | RGS4-Gao HTS=115*
Cc1c(NC(=O)Nc2ccc3c(c2)OCO3)c(=O)n(-c2ccccc2)n1C | 24 | 122 | 104 | 227*[activator] | 120 | 149* | -1 | 100 | 97 | 101 | 101 | 101 | RGS4-Gao HTS=122*
O=C(Nc1ccc(Oc2ccc(C(F)(F)F)cn2)c(Cl)c1)C1CC1 | 10 | 100 | 98 | 99 | 108 | 15 | . | . | . | . | . | .
COc1ccc(NC(=O)NCCc2ccc(Cl)cc2)cc1OC | 16 | 7.0* | 12* | -3.3* | 0.8* | -1 | 1 | 106 | 104 | 106 | 103 | 103
CCCC(=O)NC(=S)Nc1cccc(C(C)=O)c1 | 36 | 114 | 145*[activator] | 119 | 326 | 14 | 1 | 100 | 100 | 100 | 100 | 98 | RGS4-Gao HTS=114*
CCCCN(CCCC)c1cn[nH]c(=O)c1Cl | 12 | 22* | 13* | 16* | 9.8* | 1 | 0 | 104 | 109 | 109 | 103 | 107
COc1ccc(C[C@H]2CN3C(=NC[C@@H]3C(C)C)N2CCNC(=O)CCC2CCCCC2)cc1 | 21 | 27* | 20* | 10.0* | 14* | -1 | 0 | 103 | 136*[activator] | 116 | 126*[activator] | 134
COc1ccc(NC(C)=O)cc1NC(=O)CN1CCN(C(=O)c2ccco2)CC1 | 32 | 130 | 153*[activator] | 123 | i | 2 | 1 | 109 | 112 | 112 | 110 | 121 | RGS4-Gao HTS=130*
CC(=O)C1=C(C)NC(=O)CC1c1ccc(Br)cc1 (configuration not stated) | 18 | 100.2 | 101.5 | 102.8 | 105.5 | 10 | . | . | . | . | . | .
CCN(CC)S(=O)(=O)c1ccc(N2CCCC2)c(C(=O)OCC(=O)Nc2cc(C)on2)c1 | . | 104.2 | 104.7 | ? | 107.9 | . | . | . | . | . | . | .
Cn1c(=O)c2c(ncn2CC(=O)Nc2ccccc2Sc2ccccc2)n(C)c1=O | 15 | 105.3 | 101.4 | 101.8 | 103.8 | 14 | . | . | . | . | . | .
CCOC(=O)NC(=O)CSc1nnnn1-c1ccc(Cl)cc1 | 29 | 100 | 98 | 97 | 101 | 45 | . | . | . | . | . | .
Cc1c(NC(=S)NC(=O)C2CCCCC2)c(=O)n(-c2ccccc2)n1C | 23 | 7.8* | 17* | 15* | 13* | -2 | 1 | 80 | 67* | 78 | 77 | 62
O=C(c1cnccn1)N(Cc1ccco1)C1(C(=O)NC2CCCC2)CCCCC1 | 49 | 100.3 | 100.0 | 102.5 | 104.6 | 13 | . | . | . | . | . | .
Cc1noc(C)c1C(=O)NCc1cccs1 | 33 | . | . | . | . | . | 1 | 102 | 101 | 104 | 103 | 106
CCOc1ccccc1-c1c2cc(O)c(=O)cc-2oc2cc(O)c(O)cc12 | 10 | 85 | 69 | 42* | 47 | 4 | -2 | 64* | 50* | 63* | 82 | 40* | RGS4-Gao HTS=85*
COc1ccccc1N1CCN(C(=O)CSc2nnc3c4ccccc4nc(Cc4ccccc4)n23)CC1 | 9 | 99 | 96 | 97 | 71 | 5 | . | . | . | . | . | .
CCOCCCNC(=O)/C(C#N)=C/c1ccc(-c2ccc(S(=O)(=O)N3CCOCC3)cc2)o1 | 22 | 93 | 75 | 93 | 19 | 11 | . | . | . | . | . | .
CCCCC(=O)NCCNC(=O)c1cc(OCC(F)(F)F)ccc1OCC(F)(F)F | 27 | 100 | 101 | 99 | 103 | 22 | . | . | . | . | . | .
COCCNC(=O)/C(C#N)=C/c1ccc(-c2ccc(S(=O)(=O)N3CCOCC3)cc2)o1 | 6 | 79 | 74 | 84 | -1.2* | 5 | 2 | 98 | 116 | 103 | 108 | 121 | RGS4-Gao HTS=79*
COc1cccc(NC(=O)NCCc2ccc(Cl)cc2)c1 | 19 | 96 | 95 | 95 | 96 | 10 | . | . | . | . | . | .
O=C(c1ccncc1)N1N=C(C2CCCCC2)CC1(O)C(F)(F)F (configuration not stated) | 11 | 47* | 61 | 51 | 15 | 2 | 4 | 96 | 72* | 89 | 83 | 78
SMILES | GSH fluor | RGS4-Gao reg | RGS8-Gao reg | RGS7-Gao reg | RGS16-Gao HTS | Avidin bead fluor | Avidin counter | RGS8-Gao confirm | RGS7-Gao confirm | RGS16-Gao single | RGS4-Gao single | RGS19-Gao single | others
NC(=O)c1c(NC(=O)CN2C(=O)CCC2=O)sc2c1CCCCC2 | 28 | 105.1 | 104.8 | 106.3 | 113.4 | 8 | . | . | . | . | . | .
O=C1CSC(=Nc2ccccc2[N+](=O)[O-])N1 | 18 | 105.5 | 100.3 | 104.1 | 103.9 | 12 | . | . | . | . | . | .
CC(C)(C)NC(NC(=O)Cc1ccccc1)C(Cl)(Cl)Cl (configuration not stated) | 12 | 99 | 105 | 98 | 100 | 38 | . | . | . | . | . | .
Cc1c(NC(=S)NC(=O)C(C)(C)C)c(=O)n(-c2ccccc2)n1C | 8 | 95 | 89 | 99 | 63 | 1 | . | . | . | . | . | .
Cc1ccc(C)n1-c1nccc(-c2ccco2)n1 | 10 | 99 | 99 | ? | 99 | 10 | . | . | . | . | . | .
O=c1cc2oc3cc(O)c(O)cc3c(-c3ccccc3O)c-2cc1O | . | 90 | 87 | ? | 86 | 2 | . | . | . | . | . | .
COc1ccc(CC(=O)OCC(=O)NCc2ccccc2Cl)cc1OC | 15 | 160*[activator] | 159*[activator] | 162*[activator] | 176*[activator] | 22 | 0 | 104 | 96 | 104 | 97 | 99
